From PubChem BioAssay AID493014 (National Center for Advancing Translational Sciences (NCATS), 2011) come the findings set out here.

The campaign covered roughly 340,000 compounds. About 170 (0.05%) were called active. Roughly 26% stayed inconclusive and do not appear here. Only a selection was taken, and actives are over-represented in it overall. Values without a mark were called inactive. Calls come from the whole dose curve; as a rule, active = well fitted inhibition curve with a large enough effect in the signal ratio, with a control signal flat (not every such curve was filed as active); inconclusive = small, poorly fitted or top-dose-only effect, or effect the other way, or a change in a side signal; inactive = flat fitted curve, though single readings scatter; the % refers to the signal ratio.
Potency is the fitted concentration of half-maximal effect.

The test is described as follows: qHTS Assay to Find Inhibitors of Chronic Active B-Cell Receptor Signaling.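 For activity change, negative = inhibition: plate controls were basal doxycycline-induced cells for no effect and cells given 10 µM MG132 for full effect.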 As to conditions: ABC-DLBCL IkBa-CBG/CBR reporter, luminescence ratio, 4 h; series mostly up to 46.1 µM; activity change, negative = inhibition: at the top concentration. The method, boiled down:
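TMD8 ABC-DLBCL cells carrying doxycycline-inducible green luciferase fused to IkappaBalpha plus unfused red luciferase were exposed to compounds (up to 46 uM) for 4 hrs at 37C. Activity came from the overlap-corrected green/red luminescence ratio.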
On the technique in general: In qHTS, concentration-response curves come from the screen itself.
For `COc1ccccc1S(=O)(=O)NCc1ccc(C(=O)N(C)Cc2ccc(F)cc2)cc1`, the “activity change, negative = inhibition” value is 1.52%.
Same read-out and setting: in the case of `CN(CCc1ccccc1)C(=O)c1cccc(NC(=O)Cc2ccc([N+](=O)[O-])cc2)c1` it was -0.71%.
Turning to `C=CC[C@H](CC(=O)OC(C)(C)C)C(=O)OC[C@H]1CCCN1C(=O)[C@H](CC=C)CC(=O)N(CCO)Cc1ccccc1`, the “activity change, negative = inhibition” value is -0.82%.
Turning to `CC/C(=N\NC(=S)NC(C)C)c1ccc(OC(F)F)cc1`, the Potency was 22.4 µM (active).
For `CSCCC1NC(=O)N(CC(=O)Nc2cccc(S(=O)(=O)N3CCCCCC3)c2)C1=O` (stereo not given), the “activity change, negative = inhibition” value is -1.39%.
Consider `O=C(CNS(=O)(=O)c1ccc2c(c1)OCCCO2)N1CCN(c2ccc(F)cc2)CC1`, for which the “activity change, negative = inhibition” value was -1.04%.
With `COc1cc(/C=C2\Oc3ccc(C#Cc4ccc(O)cc4)cc3C2=O)cc(OC)c1`, the “activity change, negative = inhibition” value was 1.17%.
As for `COC(=O)c1ccc(/C=C/c2c(-c3ccc(OC)cc3)sc3ccccc23)cc1`, the “activity change, negative = inhibition” value was -0.0266%.
On to `CCC(CC)COC(=O)C1=C(C)NC(=O)NC1c1ccc([N+](=O)[O-])cc1` (stereo not given), for which the “activity change, negative = inhibition” value is -8.44%.
As for `Cc1cccc(C)c1NC(=O)COC(=O)c1c(C)nn(-c2ccccc2)c1C`, the “activity change, negative = inhibition” value is -0.466%.
On to `NC(=O)c1ccccc1N(Cc1ccccc1)S(=O)(=O)c1ccccc1`, for which the “activity change, negative = inhibition” value is -0.649%.
Take `COc1ccc(C)cc1NC(=O)c1cc(-c2ccccc2)nc2c1cnn2C(C)C`: the “activity change, negative = inhibition” value is -0.898%.
Still for that read-out and setting: the value for `COc1ccc(NC(=O)CCC(=O)N2CCN(S(=O)(=O)c3ccc(C)cc3)CC2)c(OC)c1` was -0.736%; that for `COc1ccc(/C=C(\C#N)C(=O)NCCCn2ccnc2)cc1` was 0.0871%; that for `CCc1ccc(C(=O)NNC(=O)C2CCN(c3ncnc4sc(C)c(C)c34)CC2)cc1` was -0.145%.
The same measure, in the same setting: in the case of `CN(C)S(=O)(=O)c1cccc(NC(=O)COc2ccc3ccccc3c2)c1` it was -4.65%; in that of `C/C=C/c1ccc(OCC(=O)NNC(=O)CN(C)S(=O)(=O)c2ccc(C)cc2)c(OC)c1`, 0.21%.
Still for that read-out and setting: in the case of `COc1ccc(-c2nc3c(s2)CCc2onc(-c4ccc(OC)cc4)c2-3)cc1` it was 2.16%; in that of `O=C(OCc1cc(=O)n2ccsc2n1)C1(c2ccc(Cl)cc2)CC1`, -0.535%.
With `CC(C)CN(C(=O)COC(=O)c1ccc(Cl)c(N)c1)c1c(N)n(Cc2ccccc2)c(=O)[nH]c1=O`, the “activity change, negative = inhibition” value was 7.64%.
For the compound `O=C(COc1ccc(F)cc1Br)NCC1COc2ccccc2O1` (stereo not given), the “activity change, negative = inhibition” value is -20.7%.
In the case of `Cc1ccc(C)c(OCCC(=O)Nc2cccc(S(=O)(=O)N3CCCC3)c2)c1`, the “activity change, negative = inhibition” value was 6.06%.
`CCOC(=O)[C@@H]1[C@H]2COc3ccc(Br)cc3[C@H]2N2C(=O)N(c3ccc(C)cc3)C(=O)[C@@]12C`: the “activity change, negative = inhibition” value is -0.0599%.
Turning to `COc1ccccc1CNC(=O)c1ccc(Cl)c(S(=O)(=O)N2CCCC2)c1`, the “activity change, negative = inhibition” value was 1.79%.
As for `Cc1ccc(CC(=O)Nc2ccc(S(=O)(=O)N3CCOCC3)cc2)cc1C`, the “activity change, negative = inhibition” value was -2.28%.
On to `COc1ccc(S(=O)(=O)N2CCCCC2)cc1NC(=O)c1cc([N+](=O)[O-])ccc1N1CCOCC1`, for which the “activity change, negative = inhibition” value was 5.45%.
Same read-out and setting: in the case of `Cc1ccnc(N2C(=O)c3ccc([N+](=O)[O-])cc3C2=O)c1` it was 2.03%; in that of `CC1CCCCC12NC(=O)N(CC(=O)OCc1c(F)cccc1Cl)C2=O` (stereo not given), 0.901%.
Still for that read-out and setting: the value for `CC(C)CC1NC(=O)c2cc(Cl)ccc2-n2c1nc1ccccc1c2=O` (stereo not given) was 1.81%; that for `Cc1ccc(NC(=O)c2ccc(Cl)nc2)cc1S(=O)(=O)N1CCOCC1` was 3.9%; that for `CCOC(=O)N1CCN(S(=O)(=O)c2ccc(OC)cc2)CC1` was -1.49%.
Regarding `COc1ccc(-c2c(-c3cc(OC)cc(OC)c3)n(C)c3ccc(-c4ccn[nH]4)cc23)cc1`, the “activity change, negative = inhibition” value was -0.87%.
With `COc1ccc(CNC(=O)CCn2cccc2)cc1`, the “activity change, negative = inhibition” value is 14.4%.
On to `CCOc1ccc(S(=O)(=O)Nc2ccc(C(=O)NCCCN3CCCC3=O)cc2)cc1`, for which the “activity change, negative = inhibition” value was 1.73%.
Regarding `COC(=O)[C@]1(C)N[C@H](c2ccc(-c3ccc(Cl)c(Cl)c3)cc2)[C@@H]2C(=O)N(C)C(=O)[C@@H]21`, the “activity change, negative = inhibition” value is -4.17%.
